Source: PubChem
This is a sample that favours compounds with a hit; in the whole collection about 12% have one here.
Sfp inh = inhibitors of Bacillus subtilis Sfp phosphopantetheinyl transferase; Q9F4F7; Biochemical Sfp PPTase activity, qHTS; Potency, µM, most hits filed as inhibitors; hit rate 3.5% among 310,000;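 further: the enzyme is Sfp with the accession as filed and its product quenches rhodamine fluorescence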
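Buffer: 50 mM Hepes-Na pH 7.6, 10 mM MgCl2, 0.01% Nonidet P-40, 0.01% BSA. Enzyme 15 nM, pre-exposed to compound 15 min; substrates then added and fluorescence change tracked over 30 min.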
HP1b chromo inh = HP1-beta chromodomain-methylated histone interaction inhibition. AlphaScreen HP1-beta / biotin-H3K9me3 peptide binding. Potency, µM (top dose mostly 114 µM), actives largely listed as inhibitors. hit rate 0.56% among 390,000; further: nearly all actives have a fitted effect of over 70% in size
Target sequence (P83916 whole entry, looked up): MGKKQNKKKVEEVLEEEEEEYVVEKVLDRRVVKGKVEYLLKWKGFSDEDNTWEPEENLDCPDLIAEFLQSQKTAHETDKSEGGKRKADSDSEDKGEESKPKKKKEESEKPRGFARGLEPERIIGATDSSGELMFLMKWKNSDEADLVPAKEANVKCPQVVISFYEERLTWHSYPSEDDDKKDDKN
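HP1-beta protein (50 nM final) preincubated 30 min at room temperature with biotinylated H3(1-18)K9me3 peptide (50 nM) in PBS pH 7.4, 0.01% Tween-20, then compound added for 30 min. AlphaScreen streptavidin donor/nickel chelate acceptor beads (10 ug/mL final), 30 min dark, luminescence read.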
JMJD2A Tudor inh = JMJD2A Tudor domain (human) inhibition; O75164; AlphaScreen JMJD2A-Tudor / H3K4me3 peptide binding; Potency, µM (top dose mostly 114 µM), usual class: inhibitors; hit rate 4.4% among 390,000; AID 504339; further: nearly all actives have a fitted effect of over 50% in size
BAZ2B block = inhibitors of human BAZ2B bromodomain; hit rate 4.4% among 360,000; Potency, µM (highest dose often 114 µM), most hits filed as inhibitors; AlphaScreen BAZ2B-H3K14Ac peptide displacement; AID 504333; Q9UIF8; further: nearly all actives have a fitted effect of over 60% in size
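AlphaScreen luminescence quantifies BAZ2B engagement of H3K14Ac peptide; the protein and biotinylated peptide are both at 50 nM final, buffer PBS pH 7.4 with 0.01% Tween-20, all steps at room temperature.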
G9a inh = blocks human histone lysine methyltransferase G9a | Q96KQ7 | G9a H3K9 monomethylation, AlphaScreen, 2 h | Potency, µM (doses to about 102 µM), most hits filed as inhibitors | hit rate 8.8% among 350,000 | AID 504332; further: nearly all actives have a fitted effect of over 75% in size
Target sequence (Q96KQ7 913-1193 limits assumed): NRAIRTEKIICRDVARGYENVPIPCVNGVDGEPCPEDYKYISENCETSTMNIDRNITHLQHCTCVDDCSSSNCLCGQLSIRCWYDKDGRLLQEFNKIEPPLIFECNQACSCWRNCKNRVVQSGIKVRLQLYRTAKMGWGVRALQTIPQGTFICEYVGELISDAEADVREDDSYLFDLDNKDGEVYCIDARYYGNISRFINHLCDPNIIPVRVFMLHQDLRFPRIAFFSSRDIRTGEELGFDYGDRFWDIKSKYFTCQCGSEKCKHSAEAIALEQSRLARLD
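Methyltransferase reactions run at room temperature for 2 h (20 nM enzyme, 500 nM biotin-H3K9 peptide, 20 uM SAM) after a 15 min compound preincubation; product detected by AlphaScreen beads and anti-H3K9me1 antibody.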
TDP1 block = inhibitors of human tyrosyl-DNA phosphodiesterase TDP1. Q9NUW8. recombinant TDP1, AlphaScreen DNA substrate cleavage. Potency, µM (highest dose often 130 µM), most hits filed as inhibitors. hit rate 0.28% among 350,000; further: nearly all actives have a fitted effect of over 40% in size
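Recombinant human Tdp1 (E. coli-expressed, 1 nM final) preincubated with compounds 15 min at room temperature, then 5'-biotin/3'-phosphotyrosine-FITC DNA substrate (15 nM final) added for 5 min. AlphaScreen beads (10 ug/ml final) added 10 min; cleavage lowers signal.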
Of the large screens only hits and unclear results are named; the others gave an inactive call. The call rests on the fitted dose curve; in most records, active means well fitted curve in the direction sought with a large enough effect; inconclusive means small, poorly fitted or top-dose-only effect, or another doubt; inactive means no such curve, though single readings can be large; an effect the other way counts as inactive or inconclusive.

Cc1cccc(N=C2NC(=O)/C(=C/c3cccn3C)S2)c1	JMJD2A Tudor inh inconclusive, BAZ2B block 39.8µM (no result: G9a inh)
O=C1C2=C(Nc3ccccc3SC2c2ccco2)c2ccccc21 (centres undefined)	Sfp inh inconclusive, HP1b chromo inh 22.4µM, JMJD2A Tudor inh 35.5µM, BAZ2B block 35.5µM, G9a inh inconclusive
CCCCSCCCNC(=O)CN1C(=O)c2cccnc2Oc2ccc(Cl)cc21	none (no result: Sfp inh)
Cc1noc(C)c1S(=O)(=O)N(CC(=O)NCCc1ccc(Cl)cc1)c1ccc(C(C)C)cc1	G9a inh 1µM (no result: Sfp inh, BAZ2B block)
COc1cccc(NC(=O)Nc2nc(-c3ccc(OC)c(OC)c3)cs2)c1	HP1b chromo inh inconclusive, JMJD2A Tudor inh inconclusive, BAZ2B block inconclusive, G9a inh inconclusive
O=C(Oc1cccc(C(=S)N2CCOCC2)c1)c1cccc([N+](=O)[O-])c1	G9a inh 44.7µM
CCC(NC(=O)COC(=O)C1CC2CCCC(C1)C2=O)c1ccc(Br)cc1 (centres undefined)	none (no result: Sfp inh)
CCc1ccc(NC(=O)CN(CC(=O)Nc2ccc(CC)cc2)CC(C)O)cc1 (centres undefined)	JMJD2A Tudor inh inconclusive (no result: TDP1 block)
Cc1ccc(NC(=O)CN2C(=O)N/C(=C/c3ccc4c(c3)OCCO4)C2=O)cc1	none
COc1ccccc1C(=O)Nc1cc(-c2cccc(Br)c2)nn1-c1ccccc1	none (no result: Sfp inh)
O=C(CSc1n[nH]c(-c2ccccc2)n1)c1ccc(O)c(O)c1	JMJD2A Tudor inh 63µM, BAZ2B block 45µM, G9a inh 7.9µM
CNc1ccc(-c2nc3ccccc3s2)cc1	Sfp inh inconclusive (no result: HP1b chromo inh, JMJD2A Tudor inh, BAZ2B block, G9a inh)
CCOC(=O)C1=C(O)/C(=C/c2ccc(OCC(=O)O)c(OCC)c2)SC1=Nc1ccc(C)cc1	G9a inh 44.7µM
COCCn1c(=O)c(-c2cccs2)nc2cnc(OC)nc21	none (no result: HP1b chromo inh, JMJD2A Tudor inh, BAZ2B block, TDP1 block)
COc1cc(CNCc2cc(OC)c(OC)c(OC)c2)cc(OC)c1	HP1b chromo inh inconclusive, JMJD2A Tudor inh 20µM, BAZ2B block inconclusive (no result: G9a inh, TDP1 block)
C=CCc1ccccc1OCC(O)CN1CCN(c2ccc(C)cc2)CC1 (centres undefined)	Sfp inh inconclusive, HP1b chromo inh inconclusive, JMJD2A Tudor inh 3.5µM, BAZ2B block 28µM, G9a inh 13µM
CCN(CC)CCNC(=O)c1ccc(NC(=O)c2cccc(S(=O)(=O)N3c4ccccc4CC3C)c2)cc1 (centres undefined)	Sfp inh inconclusive
COc1ccc(CCNC(=O)NCCc2c[nH]c3ccccc23)cc1OC	none (no result: TDP1 block)
CCOc1ccccc1-n1c(SCC(=O)N(CC)CC)nnc1-c1ccccn1	BAZ2B block inconclusive
OC(COc1ccc(CNCCc2ccc(C(F)(F)F)cc2)cc1)CN1CCCCC1 (centres undefined)	G9a inh inconclusive
Cc1ccc(C(C)NC(=S)NC2CCCCC2)cc1C (centres undefined)	BAZ2B block inconclusive (no result: HP1b chromo inh, JMJD2A Tudor inh, G9a inh)
CCc1nnc(NC(=O)CN2CCN(c3ccccc3F)CC2)s1	G9a inh 50.1µM
O=C(O)C1CCCCC1C(=O)NCCCn1ccnc1 (centres undefined)	BAZ2B block 79µM, G9a inh inconclusive
Cc1cc(-c2cc(-c3ccc(Cl)cc3)nc(N)c2C#N)co1	Sfp inh 10µM, JMJD2A Tudor inh 40µM, BAZ2B block inconclusive, G9a inh inconclusive
C=Cc1ccc(N=Cc2c(O)ccc3ccccc23)cc1	JMJD2A Tudor inh inconclusive, G9a inh 1.6µM (no result: TDP1 block)
O=C(O)CC(NCc1ccco1)C(=O)Nc1cccc(O)c1 (centres undefined)	Sfp inh inconclusive, JMJD2A Tudor inh 3.2µM, G9a inh 50µM (no result: TDP1 block)
Cc1ccc(Cc2c(C)nc3nc(SCC(=O)NC(C)c4ccccc4)nn3c2C)cc1 (centres undefined)	none (no result: Sfp inh)
Fc1ccc(CSc2nnc(-c3cccnc3)n2Cc2ccco2)cc1	Sfp inh 39.8µM, G9a inh 50.1µM
Cc1ccc(-c2onc3ccc(C(=O)O)cc23)cc1	G9a inh 39.8µM (no result: TDP1 block)
Cc1ccc(NC(=S)NC(=O)C2CCC2)cc1C	none
COc1ccc(NC(=O)CN2CCC(C(N)=O)(N3CCCCC3)CC2)c(OC)c1	none
CCOC(=O)c1c(NC(=O)c2cc(CC(C)C)on2)sc(C(C)=O)c1C	G9a inh 7.9µM
COc1ccc(/C=C2\CCc3ccccc3C2=O)cc1O	JMJD2A Tudor inh inconclusive, BAZ2B block inconclusive, G9a inh 79µM
CCOC(=O)N1CCN(C(=O)C2CCN(S(=O)(=O)N3CCCC3)CC2)CC1	none
CCOC(=O)C1CCCN(c2nc3c(S(=O)(=O)c4ccc(Br)cc4)nnn3c3ccsc23)C1 (centres undefined)	JMJD2A Tudor inh 89µM (no result: Sfp inh)
CC(=O)Nc1ccc(S(=O)(=O)Nc2ccc(Nc3ccccc3)cc2)cc1	HP1b chromo inh inconclusive, JMJD2A Tudor inh inconclusive, G9a inh 40µM (no result: TDP1 block)
COCCn1nnnc1C(c1ccccn1)N1CCN(c2cc(Cl)ccc2C)CC1 (centres undefined)	JMJD2A Tudor inh inconclusive, BAZ2B block inconclusive, G9a inh inconclusive
CN1CCN(C(c2ccc(F)cc2)c2nnnn2Cc2cccs2)CC1 (centres undefined)	BAZ2B block inconclusive, G9a inh inconclusive
COc1ccc(-c2csc(NC(=O)C3=COCCO3)n2)cc1OC	BAZ2B block inconclusive, G9a inh 56.2µM (no result: Sfp inh)
COc1ccc(NC(=O)CSc2nc3nc(C)cc(C)c3c(=O)[nH]2)cc1	none
Cc1ccc(C(=O)CSC2=NC(N)=C(C#N)C3(CCCCC3)C2C(N)=O)cc1 (centres undefined)	Sfp inh 45µM, HP1b chromo inh inconclusive, JMJD2A Tudor inh inconclusive, G9a inh 40µM
Nc1nc2c(c(=O)[nH]1)N(C=O)C(CNc1ccc(C(=O)NC(CCC(=O)O)C(=O)O)cc1)CN2 (centres undefined)	none (no result: HP1b chromo inh, JMJD2A Tudor inh, BAZ2B block)
COc1cccc(C(=O)N/N=C(\C)CC(=O)Nc2ccc(N(C)C)cc2)c1	BAZ2B block 56.2µM (no result: G9a inh)
O=C(O)CN1C(=O)/C(=C\c2cccc(OC(=O)c3ccco3)c2)SC1=S	none
COc1ccccc1Cc1nc2ccccc2n1S(=O)(=O)c1ccc(Cl)cc1	G9a inh 25µM
c1ccc(-c2nnc3sc(-c4ccncc4)nn23)cc1	none
CCCS(=O)(=O)c1nc(S(=O)(=O)c2ccc(C)cc2)c(NCc2ccccn2)s1	G9a inh 35µM
Cc1cc(C)n2nc(C(=O)Nc3nnc(C4CC4)s3)nc2n1	Sfp inh 50.1µM, JMJD2A Tudor inh 8.91µM, G9a inh inconclusive
O=C(O)c1ccccc1C=NNc1ccccn1	JMJD2A Tudor inh 28µM (no result: Sfp inh, BAZ2B block, G9a inh, TDP1 block)
Cc1ccc(C2(C)NC(=O)N(CC(=O)Nc3ccccc3N3CCCC3)C2=O)cc1 (centres undefined)	JMJD2A Tudor inh inconclusive, BAZ2B block 50µM, G9a inh 40µM (no result: Sfp inh)
c1ccc(CNc2ccc(N3CCOCC3)cc2)cc1	HP1b chromo inh inconclusive, JMJD2A Tudor inh 44.7µM (no result: Sfp inh, BAZ2B block, G9a inh)
COC(=O)C1CCN(C(=O)COC(=O)CSc2ccc(C(N)=O)cc2[N+](=O)[O-])CC1	none (no result: Sfp inh)
CC(=O)NC1C(=O)N(CCc2ccccc2)c2ccc(Br)cc21 (centres undefined)	G9a inh 11.2µM
O=C(O)c1ccccc1C(=O)c1ccc(F)c(F)c1	none (no result: Sfp inh, BAZ2B block, G9a inh, TDP1 block)
